CBX7 AlphaScr – blocks human CBX7 binding to H3K27me3 peptide | 1.1% of 66,000 active | O95931 | AID 1224903 | normalised signal (fraction of DMSO) (no concentration beside the values) | AlphaScreen His6-CBX7 / biotin-H3K27me3 peptide binding; active compounds read low; in the data active = normalised signal below about 0.5
Target sequence (O95931 whole entry, looked up): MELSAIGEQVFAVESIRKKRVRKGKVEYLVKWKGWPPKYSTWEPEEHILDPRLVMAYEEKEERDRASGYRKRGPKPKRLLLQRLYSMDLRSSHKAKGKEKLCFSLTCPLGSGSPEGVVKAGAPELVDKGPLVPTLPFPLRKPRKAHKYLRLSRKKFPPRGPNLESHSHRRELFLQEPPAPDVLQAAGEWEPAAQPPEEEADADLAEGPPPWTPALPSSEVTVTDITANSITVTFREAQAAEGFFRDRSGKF
The depositor's hits bear a star; ! = not active in a repeat. The sample as a whole holds a higher share of hits than the screen did.

SMILES	CBX7 AlphaScr
Cc1c(C)n(CC(O)CNc2ccccc2)c2ccccc12 (stereo unspecified)	0.253*
CCC1=Nc2cc(C(=O)NCc3ccccn3)ccc2Sc2ccc(Cl)cc21	0.808
c1ccc(COc2ccc(Oc3ncnc4sc5c(c34)CCCC5)cc2)cc1	1.18
CCc1ccc2oc(-c3cccc(NC(=O)c4ccc(F)cc4)c3)nc2c1	1.03
COc1ccc(-c2cc(-c3ccc(OC)cc3O)[nH]n2)cc1	0.89
COc1ccc(OC)c(NC2c3ccccc3C(=O)N2c2ccc(Cl)cc2)c1 (stereo unspecified)	0.638
COc1cc(/C=C/c2cc(C(F)(F)F)[nH]c(=O)n2)ccc1OCc1ccc(Cl)cc1Cl	0.26*
CCc1ccccc1Nc1nc(-c2c(C)nc3ncccn23)cs1	0.77
O=C(NC1CC1)c1ccc2c(c1)N(Cc1ccccc1)C(=O)c1ccccc1S2=O (stereo unspecified)	1
COc1cc(Nc2nc(-c3ccc(C)cc3)cs2)c(OC)cc1Cl	0.46*!
O=C(CC1(O)C(=O)N(CCc2ccccc2)c2ccc(Br)cc21)c1ccccc1 (stereo unspecified)	0.626
CCc1ccc(C(=O)CC2(O)C(=O)N(Cc3ccc(Cl)cc3)c3ccccc32)cc1 (stereo unspecified)	0.423*
Cc1cc(C)c(-n2nnnc2SCC(=O)Nc2nccs2)c(C)c1	1.08
CCOc1ccc(S(=O)(=O)NCCc2c(C)[nH]c3ccc(F)cc23)cc1	0.917
O=C(NCc1cccs1)C1CCCN(S(=O)(=O)c2cccnc2)C1 (stereo unspecified)	1.04
CC(=O)Nc1ccc(Nc2nc(-c3ccccc3)cs2)cc1	0.862
OC1CCCc2c1[nH]c1ccc(OCc3ccccc3)cc21 (stereo unspecified)	0.426*
Cc1cc(C)c(-c2csc(NC(=O)c3cccc(Oc4ccccc4)c3)n2)c(C)c1	1.1
COc1ccc(-c2noc(N(C)CC(=O)Nc3ccccn3)n2)cc1	1
COc1ccc(NC(=O)c2c(NCc3cccs3)sc3c2CCCCC3)cc1	0.736
Cc1ccc(Nc2c(-c3cccc(Br)c3)nc3cc(C)ccn23)cc1	0.794
COc1ccc(-c2nc(-c3ccccc3)c(-c3cccs3)[nH]2)cc1O	0.877
Cc1ccc2[nH]c3c(c2c1)CCCC3NCc1ccc(Cl)cc1 (stereo unspecified)	0.495*
Cc1ccc(-c2nc(-c3c[nH]c4ccccc34)[nH]c2-c2ccc(C)cc2)cc1	0.373*
NC(=O)c1oc2ccccc2c1NC(=O)c1ccc(S(=O)(=O)N2CCCCC2)cc1	1.04
SMILES	CBX7 AlphaScr
COc1ccc(Cl)cc1NC(=O)c1c(NCc2sccc2C)sc2c1CCCC2	0.388*
CN1CCN(c2nc(-c3ccc(Cl)cc3)cc(C(F)(F)F)n2)CC1	0.97
CCOc1cc2c(cc1OCC)C1C(C(=O)Nc3cc(C)ccn3)c3ccccc3C(=O)N1CC2 (stereo unspecified)	0.192*
c1nc(Oc2ccc3c4c2CCCN4CCC3)c2c3c(sc2n1)CCCC3	0.268*
Cc1ccc(C)c(NCC(O)Cn2c(C)c(C)c3ccccc32)c1 (stereo unspecified)	0.674
c1ccc(Cc2ccc(Oc3ncnc4sc5c(c34)CCCC5)cc2)cc1	1.29
Cc1ccc(NC(=O)Nc2ccc(Cc3ccncc3)cc2)cc1C	1.02
COc1ccc(N(C)C(=O)COc2cc(=O)n(C)c3ccccc23)c(OC)c1	1.03
COCCNC(=O)c1nn(-c2ccccc2OC)c(=O)c2ccccc12	1.01
Fc1ccc(-c2csc(Nc3ccc4c(c3)OCO4)n2)cc1	0.385*!
Cn1c(SCc2nc(C(c3ccccc3)c3ccccc3)no2)nnc1-c1cccs1	0.819
CSCC[C@@H](C(=O)Nc1cccc(F)c1)N1Cc2ccccc2C1=O	0.488*
CCN1CCN(C(=O)CN2C(=O)COc3ccc(S(=O)(=O)N(CC)CC)cc32)CC1	1.06
CCOC(=O)c1cc(-c2ccccc2)n(CCC(=O)N2CC(C)CC(C)C2)c1C (stereo unspecified)	0.815
CCOCCCNC(=O)C1CCCN(c2nc3ccc(OCC)cc3s2)C1 (stereo unspecified)	1.08
CN(C)CCCNC(=O)c1cc(-c2cccc(Br)c2)nc2ccccc12	1.11
COc1ccc(CNc2oc(COc3cccc(C)c3)nc2C#N)cc1	0.667
CCC(C)(C)C1CCc2oc3ccc(NS(=O)(=O)c4cccs4)cc3c2C1 (stereo unspecified)	0.419*
COc1ccc(C2CC(=O)C3=C(C2)Nc2ccccc2NC3c2ccncc2)cc1OC (stereo unspecified)	1.02
NC(=O)Cn1c(=O)n(CCC(=O)NCc2ccc3c(c2)OCO3)c(=O)c2sccc21	0.918
O=C(NCCN1CCOCC1)c1ccc2c(c1)ncn2-c1ccc(F)cc1F	1.1
OC1CCCCc2c1[nH]c1ccc(C3CCCCC3)cc21 (stereo unspecified)	0.72
CCCCNC(=O)C1CC(=O)N(CCc2ccccc2)C1 (stereo unspecified)	1
Cc1ccc(-c2csc(Nc3ccc(F)cc3)n2)cc1	0.939
COc1cccc(CNc2ccc3c(c2)ncn3-c2ccccc2)c1OC	0.259*
SMILES	CBX7 AlphaScr
Cc1ccc(C(=O)Nc2ccc3c(c2)ncn3-c2ccccc2)cc1	0.986
O=C1c2ccccc2C(Nc2ccccn2)N1Cc1ccccc1 (stereo unspecified)	0.907
CCOc1ccc(NC(=O)Cn2cc(S(=O)(=O)c3ccc(C)cc3)c(=O)c3cc(C)ccc32)cc1	0.842
Cc1sc(NC(=O)c2cc3ccccc3oc2=O)nc1-c1ccc(-c2ccccc2)cc1	1.06
Cc1ccc(Nc2ncc(C(=O)N3CCN(Cc4ccccc4)CC3)c3ccccc23)cc1Cl	1.12
COc1ccc(-c2noc(N(C)CC(=O)Nc3ccc(OC)cc3OC)n2)cc1	0.971
Cc1ccc(NC(=O)c2cc(-c3cccc(O)c3)on2)cc1	0.97
CCN(CCCNC(=O)Cn1nc(-c2ccc(C)cc2)ccc1=O)c1cccc(C)c1	0.666
COc1ccc(-c2cc(C(=O)Nc3sc4c(c3C#N)CCCC4)no2)cc1	1.13
CCn1cnc2cc(NCc3ccc(OC)cc3OC)ccc21	0.926
O=C(Nc1nc(-c2ccc(Cl)cc2)cs1)c1ccc2c(c1)OCO2	1.08
O=C(Nc1ccc2nc3n(c(=O)c2c1)CCCCC3)c1cc(-c2cccs2)nc2ccccc12	1
O=C1c2ccccc2C(Nc2cccnc2)N1c1cccnc1 (stereo unspecified)	0.0687*
CC(C(=O)NC1CCCC1)C1Sc2ccccc2NC1=O (stereo unspecified)	1.01
CCOC(=O)c1cnc2ccc(OCC)cc2c1NC1CCCC(C)C1C (stereo unspecified)	1.31
O=C(CSc1nnc(Cc2cc(=O)[nH]c(=O)[nH]2)n1-c1ccc(F)cc1)Nc1ccc(F)cc1F	0.94
Cc1c(C(=O)Nc2ccc(Oc3ccccc3)cc2)oc2ccc(S(=O)(=O)N3CCCCC3)cc12	0.961
CCCCNC(=O)C1CCN(c2nc3cc(Cl)ccc3s2)CC1	1.04
COC(=O)c1sccc1NC(=O)Cn1nc(Cc2cccnc2)c2ccccc2c1=O	0.99
Cc1ccccc1OCc1nc(C#N)c(NCc2ccc3c(c2)OCO3)o1	0.911
Cc1cc(=O)n2ccc(CN3CCCCC3)c(O)c2n1	0.00422*
Cc1cccn2c(Nc3ccc4c(c3)OCCO4)c(-c3ccc(Cl)cc3)nc12	0.479*
COc1ccc(S(=O)(=O)NCCc2c(C)[nH]c3ccc(Br)cc23)cc1C	0.567
Cc1cc(=O)n2nc(N3CCCC(C(=O)NCCCN4CCCCC4C)C3)sc2n1 (stereo unspecified)	0.93

Compound activity from PubChem.
